Values joined by “and” are separate entries in the source; they are usually repeats but may differ in a detail not shown here. Equal values may be shown once. Where a name gives a salt, the structure may show the parent alone. ± gives the standard deviation of the averaged measurements.
Each compound was assayed on ES2 (assay: cell viability relative to DMSO control (MTS) (fraction of DMSO control); higher = more viable cells / less growth inhibition). Details: 10 µM; 48 h.
Method in brief: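 A 367-compound […] library was tested at a final concentration of 10 µM on TOV-21G and ES2 clear cell carcinoma cells (5000 cells per well, 96-well plates, pre-grown 24 h), with control wells receiving vehicle only. Following 48 h of exposure, CellTiter 96 AQueous One Solution was used as the manufacturer directs. This MTS assay gives cell viability as a fraction of the vehicle control.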

Compared with COc1cc2nccc(Oc3ccc(NC(=S)NC(=O)c4ccccc4C)cc3)c2cc1OC [PDGF receptor tyrosine kinase inhibitor V], COc1cc(Nc2ncc3c(n2)-c2ccc(Cl)cc2C(c2c(F)cccc2OC)=NC3)ccc1C(=O)O is lower in cell viability: 0.874 for the first, 0.769 for the second.

Compared with C[C@]1(c2nc3c(C(N)=O)cccc3[nH]2)CCCN1 [ABT-888 (Veliparib)], O=Nc1c(-c2c(O)[nH]c3cc(Br)ccc23)[nH]c2ccccc12 [GSK-3 inhibitor IX] is lower in cell viability: 0.897 for the first, 0.643 for the second.

First: Cc1cc(C=C2C(=O)C=CC2=O)cc(C)c1O
Second: Cc1c[nH]c(/C=C2\C(=O)Nc3ccccc32)c1CCC(=O)O
The cell viability of the first is lower: 0.801 for the first, 1.1 for the second.

First: CC(C)C(C(=O)O)N1C(=O)C(=Cc2ccc(Br)cc2)SC1=S (configuration not stated)
Second: CCOC(=O)C1=C(N)Oc2ccc(Br)cc2C1C(C#N)C(=O)OCC (configuration not stated)
The cell viability of the first is higher: 1.11 for the first, 1.04 for the second.

First: CCN(CC)CC(=O)Nc1c(C)cccc1C [Lidocaine]
Second: CCn1cc(C(=O)O)c(=O)c2ccc(C)nc21 [Nalidixic acid]
The cell viability of the first is higher: 1.1 for the first, 0.981 for the second.

Compared with CC(C)C[C@H](NC(=O)[C@H](Cc1ccccc1)NC(=O)c1cnccn1)B(O)O [bortezomib], COC(=O)C[C@H](NC(=O)[C@H](C)NC(=O)[C@@H](NC(=O)OCc1ccccc1)C(C)C)C(=O)CF is higher in cell viability: 0.302 for the first, 1.42 for the second.

Compared with CC(C)[C@H](CO)Nc1nc(Nc2cccc(Cl)c2)c2ncn(C(C)C)c2n1 [Purvalanol A], Cc1ccc(Nc2nccc(N(C)c3ccc4c(C)n(C)nc4c3)n2)cc1S(N)(=O)=O [pazopanib] is higher in cell viability: 0.815 for the first, 0.96 for the second.

Compared with CS(=O)(=O)CCNCc1ccc(-c2ccc3ncnc(Nc4ccc(OCc5cccc(F)c5)c(Cl)c4)c3c2)o1 [lapatinib], c1ccc2c(-c3cnn4cc(-c5ccc(N6CCNCC6)cc5)cnc34)ccnc2c1 is lower in cell viability: 0.482 for the first, 0.267 for the second.

CN(C)CC(=O)Nc1ccc2[nH]c(=O)c3ccccc3c2c1 and Oc1c2ccccc2c2c3c(cccc13)N=N2 are within error of each other in cell viability: 0.788 for the first, 0.721 ± 0.32 for the second.

Going from CCCC[C@@H](C)/C=C(C)/C=C(\C)C(=O)NC1=C[C@@](O)(/C=C/C=C/C=C/C(=O)NC2=C(O)CCC2=O)[C@@H]2O[C@@H]2C1=O [Manumycin A] to COc1cccc2c1C(=O)c1c(O)c3c(c(O)c1C2=O)C[C@@](O)(C(=O)CO)C[C@@H]3O[C@H]1C[C@H](N)[C@H](O)[C@H](C)O1 [Doxorubicin, HCl], the cell viability falls from 1.06 to 0.312.

First: O=C([O-])c1ccccc1O.[Na+] [Sodium salicylate]
Second: O=C(O)c1cc(NCc2cc(O)ccc2O)ccc1O [Lavendustin C]
The cell viability of the first is lower: 0.785 for the first, 1.36 for the second.

Going from O=S(=O)(c1cccc2cnccc12)N1CCCNCC1 to c1cc(CN2CCCNCCNCCCNCC2)ccc1CN1CCCNCCNCCCNCC1 [AMD3100 octahydrochloride], the cell viability rises from 0.979 to 1.4.

Compared with CC(C)c1cc(/C=C(\C#N)C(=O)NCCCc2ccccc2)cc(C(C)C)c1O, O=C(Nc1cccc(NC(=O)c2cccc(O)c2O)c1)c1cccc(O)c1O is lower in cell viability: 1.3 ± 0.21 for the first, 0.614 for the second.

First: CN(C)CCCCC(=O)Nc1ccc(NC(=S)NC(=O)c2ccc(C(C)(C)C)cc2)cc1 [Tenovin-6]
Second: COC(=O)Nc1nc2cc(C(=O)c3cccs3)ccc2[nH]1 [Nocodazole]
The cell viability of the first is lower: 0.406 for the first, 0.451 for the second.

First: CCNCCCNCCCCNCCCNCC [N1,N12-Diethylspermine (BESpm)]
Second: CCCCOc1cc(CC2CNC(=O)N2)ccc1OC (configuration not stated)
The cell viability of the first is higher: 1 for the first, 0.901 for the second.

Compared with C[C@@H]1C[C@H]2O[C@@H]2/C=C\C=C\C(=O)Cc2c(Cl)c(O)cc(O)c2C(=O)O1 [Radicicol], Nc1nc2c(nc(Sc3ccc(Cl)cc3)n2C2O[C@@H]3CO[P+](O)(S)OC3[C@@H]2O)c(=O)[nH]1 (some centres not stated) is higher in cell viability: 0.533 for the first, 1.02 ± 0.17 for the second.

First: C[n+]1ccc(-c2c3nc(c(-c4cc[n+](C)cc4)c4ccc([nH]4)c(-c4cc[n+](C)cc4)c4ccc([nH]4)c(-c4cc[n+](C)cc4)c4nc2C=C4)C=C3)cc1
Second: Nc1[nH]nc2nnc(-c3c(-c4ccccc4)nn4ccccc34)cc12 [ERK inhibitor II]
The cell viability of the first is higher: 0.933 for the first, 0.847 for the second.

First: O=c1oc2c(O)c(O)cc3c(=O)oc4c(O)c(O)cc1c4c23 [Ellagic acid]
Second: COc1cc([C@@H]2c3cc4c(cc3[C@@H](O[C@@H]3O[C@@H]5CO[C@@H](C)O[C@H]5[C@H](O)[C@H]3O)[C@H]3COC(=O)[C@H]23)OCO4)cc(OC)c1O [Etoposide (VP-16)]
The cell viability of the first is higher: 0.827 for the first, 0.655 for the second.

O=c1cc(N2CCOCC2)oc2c(-c3ccccc3)cccc12 was tested, and the cell viability was 0.666 and 0.627.

— the supplement of paper PMC12669797
